CYP2C19 activ = increases human CYP2C19 enzyme activity. activation factor at 5 µM. recombinant CYP2C19, luciferin-H EGE luminescence; hits give high values; 0 = fully inhibited enzyme, 1 = untreated enzyme. AID 1025. 96,000 tested, under 10 active;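 active means activation factor of at least 2 at 5 µM in the primary screen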;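 further: 0 = wells with 2.5 mM tranylcypromine and 1 = vehicle-only wells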
CYP2C19 inhib = inhibitors of human CYP2C19 | P33261 | CYP2C19 Supersomes, luciferin-H EGE luminescence, 30 min | inhibition, % at 5 µM | hit rate 21% among 96,000 | AID 778;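 active means CYP2C19 inhibition above a set limit at 5 µM in the primary screen, cut at about 50% in these data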;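 further: plate controls were negative control wells for no effect and 2.5 mM tranylcypromine positive control for full effect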
Cav32 inh = blocks human Cav3.2 T-type calcium channel. O95180. Cav3.2-expressing cells, Fluo-4 calcium fluorescence FDSS; hits give low values. B-score at 10 µM. hit rate 4% among 100,000. AID 449739;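 active means single-dose well whose peak fluorescence ratio is a statistical outlier from its plate by either plate-standardised score or position-corrected B-score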
Target sequence (O95180 whole entry, looked up): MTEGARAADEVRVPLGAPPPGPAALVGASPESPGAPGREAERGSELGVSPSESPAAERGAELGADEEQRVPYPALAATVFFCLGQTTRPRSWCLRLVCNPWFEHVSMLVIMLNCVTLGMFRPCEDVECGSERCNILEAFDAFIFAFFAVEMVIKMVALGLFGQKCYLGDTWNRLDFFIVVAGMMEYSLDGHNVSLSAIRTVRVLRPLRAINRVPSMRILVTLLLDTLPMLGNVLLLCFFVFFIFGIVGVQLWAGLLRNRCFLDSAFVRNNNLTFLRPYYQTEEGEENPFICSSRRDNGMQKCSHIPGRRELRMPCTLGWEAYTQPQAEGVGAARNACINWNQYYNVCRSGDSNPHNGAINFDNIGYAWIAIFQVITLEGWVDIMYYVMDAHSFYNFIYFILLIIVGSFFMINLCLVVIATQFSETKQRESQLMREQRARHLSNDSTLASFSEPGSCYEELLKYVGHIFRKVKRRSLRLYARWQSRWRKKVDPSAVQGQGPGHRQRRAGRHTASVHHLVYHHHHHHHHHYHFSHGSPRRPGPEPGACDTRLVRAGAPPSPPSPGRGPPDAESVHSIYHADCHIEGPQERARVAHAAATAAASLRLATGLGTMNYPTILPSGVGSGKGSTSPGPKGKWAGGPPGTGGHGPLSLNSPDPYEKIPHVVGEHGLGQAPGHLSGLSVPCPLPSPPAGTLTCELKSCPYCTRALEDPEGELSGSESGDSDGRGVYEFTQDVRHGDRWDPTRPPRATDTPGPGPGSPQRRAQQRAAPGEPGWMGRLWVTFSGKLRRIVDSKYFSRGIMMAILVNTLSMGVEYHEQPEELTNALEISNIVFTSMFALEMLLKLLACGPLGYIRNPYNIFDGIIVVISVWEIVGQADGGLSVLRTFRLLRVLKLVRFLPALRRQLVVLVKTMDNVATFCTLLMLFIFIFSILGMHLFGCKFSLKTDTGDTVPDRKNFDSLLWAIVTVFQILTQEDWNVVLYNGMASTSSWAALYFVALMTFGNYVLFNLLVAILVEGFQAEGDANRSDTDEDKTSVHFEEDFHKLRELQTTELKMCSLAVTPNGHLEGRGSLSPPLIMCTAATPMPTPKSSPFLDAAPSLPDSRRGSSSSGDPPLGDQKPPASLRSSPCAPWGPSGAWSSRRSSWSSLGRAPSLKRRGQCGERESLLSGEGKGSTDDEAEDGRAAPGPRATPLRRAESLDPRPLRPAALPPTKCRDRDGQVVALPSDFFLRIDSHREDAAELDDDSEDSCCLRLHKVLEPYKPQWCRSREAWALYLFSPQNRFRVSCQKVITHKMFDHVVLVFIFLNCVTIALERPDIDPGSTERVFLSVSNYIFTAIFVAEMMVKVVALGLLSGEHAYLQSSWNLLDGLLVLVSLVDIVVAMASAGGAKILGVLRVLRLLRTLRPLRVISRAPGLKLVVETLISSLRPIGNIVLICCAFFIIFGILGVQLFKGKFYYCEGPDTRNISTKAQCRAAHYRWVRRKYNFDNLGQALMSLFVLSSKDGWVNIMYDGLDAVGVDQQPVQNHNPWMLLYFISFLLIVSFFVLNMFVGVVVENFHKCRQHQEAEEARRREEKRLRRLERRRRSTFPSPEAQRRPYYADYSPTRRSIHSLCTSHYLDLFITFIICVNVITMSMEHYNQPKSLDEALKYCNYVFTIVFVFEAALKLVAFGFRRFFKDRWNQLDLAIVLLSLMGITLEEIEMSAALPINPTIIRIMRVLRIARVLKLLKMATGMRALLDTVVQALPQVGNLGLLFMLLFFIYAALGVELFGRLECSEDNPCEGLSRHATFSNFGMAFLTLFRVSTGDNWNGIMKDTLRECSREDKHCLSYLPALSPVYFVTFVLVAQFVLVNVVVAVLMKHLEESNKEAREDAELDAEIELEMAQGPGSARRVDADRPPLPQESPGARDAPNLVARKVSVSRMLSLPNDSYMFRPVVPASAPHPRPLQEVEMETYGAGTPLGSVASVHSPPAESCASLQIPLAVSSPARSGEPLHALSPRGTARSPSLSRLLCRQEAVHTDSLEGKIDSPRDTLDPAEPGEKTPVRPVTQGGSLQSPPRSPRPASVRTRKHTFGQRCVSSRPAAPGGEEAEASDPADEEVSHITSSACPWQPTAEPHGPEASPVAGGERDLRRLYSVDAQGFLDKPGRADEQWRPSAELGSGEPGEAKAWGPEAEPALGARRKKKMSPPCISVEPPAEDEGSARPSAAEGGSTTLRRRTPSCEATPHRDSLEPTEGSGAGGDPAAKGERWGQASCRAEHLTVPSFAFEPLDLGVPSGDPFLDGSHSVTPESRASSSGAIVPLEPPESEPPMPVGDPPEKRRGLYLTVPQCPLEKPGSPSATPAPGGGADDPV
CYP2C9 inh = inhibitors of human CYP2C9 | AID 777 | hit rate 20% among 96,000 | CYP2C9 Supersomes, luciferin-H conversion, luminescence | inhibition, % at 5 µM;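 active means blocking of liver enzyme CYP2C9 beyond about 50% at 5 µM, limit read from the data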
CYP2C9 act = activators of human CYP2C9. AID 1024. recombinant CYP2C9, luciferin-H conversion, luminescence; hits give high values; factor 1 = untreated enzyme, 0 = blocked. P11712. activation factor at 5 µM. hit rate 1.4% among 96,000;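 active means activation factor of 2 or more for CYP2C9 at a 5 µM dose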;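 further: 0 = sulfaphenazole-blocked wells and 1 = vehicle-only wells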
* hit, by the source's call; · = no result given. Only some compounds are listed: those with a hit (about 27% of all), similar ones and a draw of the others.

SMILES | CYP2C19 activ | CYP2C19 inhib | Cav32 inh | CYP2C9 inh | CYP2C9 act
O=C1Nc2ccccc2C1(c1ccccc1)c1ccccc1 | 0.3 | 72* | -9.5* | 74* | 0.3
CCCSc1nc(SCC(=O)NCc2ccccc2)c2c3c(sc2n1)COC(C)(CC)C3 (configuration not stated) | 0.9 | 5 | -2.7 | 15 | 0.8
CCOC(=O)C1CCCN(C(=O)CN2CCN(Cc3ccc(Cl)cc3)C2=O)C1 (configuration not stated) | 1 | 3 | · | 10 | 0.9
O=C(Nc1cccc(C(=O)N2CCOCC2)c1)c1cncc(Br)c1 | 1.1 | -12 | 0.25 | -17 | 1.2
COc1ccc(CNC(=O)CSCc2cnn(-c3ccccc3)c2-n2cccc2)cc1 | 0 | 96* | -7* | 98* | 0
O=C(c1ccccc1)c1ccccc1N/C=C/c1nnnn1-c1ccccc1 | 0.3 | 73* | -3.3 | 46 | 0.5
COCCNC(=O)C(C)OC(=O)c1cc2occc2n1C (configuration not stated) | 1 | 4 | 0.92 | 80* | 0.2
COC(=O)c1ccc(NC(=O)CN2C(=O)CNC2=O)cc1 | 1.1 | -8 | -0.34 | 13 | 0.9
CN(C)c1ccc(NC(=O)CSc2nc3ccccc3c(=O)n2C2CCCCC2)cc1 | 0.8 | 24 | -1.6 | 69* | 0.3
CN1C(=O)C(O)(CC(=O)c2ccncc2)c2ccccc21 (configuration not stated) | 0.9 | 14 | 0.024 | 9 | 0.9
CCCCn1c(=NC(=O)c2cccnc2)c(C#N)cc2c(=O)n3cccc(C)c3nc21 | 1 | 1 | · | -2 | 1
O=C(Cc1coc(-c2ccc(F)cc2)n1)N1CCOCC1 | 0.5 | 50* | 1 | 52* | 0.5
COc1ccc(N(CC(=O)NC2CCCC2)S(=O)(=O)c2c(C)[nH]c(=O)[nH]c2=O)cc1 | 0.9 | 5 | 0.41 | 43 | 0.6
Cc1cc(C)nc(N2CCCC(C(=O)Nc3nc4ccc(S(C)(=O)=O)cc4s3)C2)n1 (configuration not stated) | 0.1 | 87* | -1.1 | 83* | 0.2
O=C(c1ccoc1)N1CCC2(CC1)Oc1ccc(Cl)cc1C(=O)C21CC(c2ccc(Cl)cc2)=NO1 (configuration not stated) | · | · | -0.32 | · | ·
Cc1ccc(-c2cc(C(=O)Nc3ccc(S(=O)(=O)Nc4cc(C)on4)cc3)c3ccccc3n2)c(C)c1 | 1 | -3 | -1.1 | 41 | 0.6
CCSCCOC(=O)C1=C(C)NC(=O)NC1c1cc(OC)ccc1OC (configuration not stated) | 0.6 | 39 | 0.56 | 32 | 0.7
CCc1sc(N(C(=O)Cc2ccccc2)c2ccccc2)nc1-c1ccccc1 | 0.8 | 18 | 0.0067 | 38 | 0.6
O=C(Nc1ccccc1)N(Cc1ccc(Cl)cc1)CC(O)C(F)(F)F (configuration not stated) | 0.6 | 37 | 0.91 | 53* | 0.5
COc1cc(C(=O)Oc2cccc(Nc3ncnc4ccccc34)c2)cc(OC)c1OC | 0.5 | 45 | -2 | 63* | 0.4
Cc1cc2c3c(c1)C(C)(c1ccccc1)CC(C)(C)N3C(=O)C21C(C#N)=C(N)OC2=C1C(=O)CC(C)(C)C2 (configuration not stated) | 1 | 5 | -2.1 | 59* | 0.4
Cn1c(N)c(C(=O)COC(=O)C2(c3cccc(F)c3)CCCC2)c(=O)n(C)c1=O | 0.8 | 19 | -0.98 | 36 | 0.6
CCCN1CCC(N(C)CCc2ccc(OC)c(OC)c2)CC1 | 1.1 | -8 | -0.078 | -6 | 1.1
Clc1ccc(-n2nnnc2-c2cnc(-c3ccncc3)nc2-c2cccs2)cc1 | · | · | -2.6 | · | ·
Cc1ccc2c(c1)C(c1ccncc1)=NNC(c1ccc(C(C)C)cc1)=N2 | 0.6 | 38 | -0.37 | 9 | 0.9
SMILES | CYP2C19 activ | CYP2C19 inhib | Cav32 inh | CYP2C9 inh | CYP2C9 act
Cc1ccc2c(c1)sc[n+]2Cc1ccccc1 | 0.3 | 66* | -0.075 | 68* | 0.3
Cn1c(-c2ccccc2)cc(=O)c2ccccc21 | 0.8 | 23 | 0.031 | 3 | 1
CCOc1ccccc1N1CCN(Cc2ccc(Br)s2)CC1 | 0.5 | 45 | -1.4 | 52* | 0.5
O=C(c1ccc(-c2ccccc2)cc1)N1CCCC1 | 0.9 | 7 | -0.7 | 8 | 0.9
NC(=O)C1(N2CCCCC2)CCN(C(=O)CSc2nc(C(F)(F)F)cc(=O)[nH]2)CC1 | 0.9 | 7 | 1.7 | -7 | 1.1
O=C(N/N=C/c1ccc(-c2ccc(S(=O)(=O)Nc3ncccn3)cc2)o1)c1cc2ccccc2cc1O | 0.7 | 30 | · | 81* | 0.2
COc1ccc(NC(=O)CCc2ccccc2)cc1NC(=O)c1ccco1 | 0.4 | 62* | -0.0099 | 66* | 0.3
CC(=NCCc1ccccc1)C1=C(O)COC1=O | 0.7 | 27 | 0.46 | 9 | 0.9
COC(=O)COc1ccc(S(=O)(=O)N2CCN(c3ccccc3F)CC2)cc1C | 0.6 | 43 | -0.61 | 26 | 0.7
O=C(Nc1cccc(NC(=O)c2ccccc2[N+](=O)[O-])n1)c1ccccc1[N+](=O)[O-] | 0.7 | 30 | 0.71 | 43 | 0.6
CCOc1ccc2nc(NC(=O)C3CCCN(S(=O)(=O)c4cccs4)C3)sc2c1 (configuration not stated) | 0.5 | 50* | -1.6 | 60* | 0.4
O=C(c1cn(-c2ccccc2)nc1-c1cccs1)N1CCN(c2ccccn2)CC1 | 0 | 96* | -6.2* | 100* | 0
COc1ccc(CNC(=O)C(c2ccncc2)N(C(=O)Cc2cccs2)c2cccc(C)c2)cc1 (configuration not stated) | 0.3 | 70* | -1.2 | 48 | 0.5
COc1ccc(CCNc2nc(C)cc(=O)[nH]2)cc1OC | · | · | 0.73 | · | ·
N#Cc1ccsc1NC(=O)CSc1nnc(-c2ccccc2)o1 | 0.7 | 28 | 0.3 | 85* | 0.2
CCOC(=O)C1CCCN(C(=O)c2ccc(CS(=O)(=O)c3ccc(C)cc3)o2)C1 (configuration not stated) | 0.9 | 11 | 0.2 | 83* | 0.2
Cc1cc(NS(=O)(=O)c2ccccc2)cc(Cl)c1O | 0 | 100* | -1.5 | -74 | 1.7
COc1cc(-c2nc(S(=O)(=O)c3ccccc3)c(N3CCOCC3)o2)cc(OC)c1OC | 0.5 | 55* | 1.7 | 89* | 0.1
O=C(NCCc1ccc(Cl)cc1)C1CCN(S(=O)(=O)N2CCC3(CC2)OCCO3)CC1 | 0.2 | 77* | -0.49 | 33 | 0.7
COC(/C=C/Nc1ccc(C)c(C)c1)=C(C#N)C#N | 1 | 0 | 0.11 | 9 | 0.9
COc1cc(NS(=O)(=O)c2ccc3c(c2)oc(=O)n3C)cc(OC)c1OC | 0.5 | 46 | -0.23 | 71* | 0.3
COc1ccc(N(C(=O)C(C)C)S(=O)(=O)c2cccs2)cc1 | 0 | 97* | 0.044 | 80* | 0.2
O=C1c2[nH]nc(-c3ccccc3O)c2C(c2ccccc2)N1Cc1ccco1 (configuration not stated) | 0.9 | 9 | -3.4 | 9 | 0.9
C=C(C)Cn1c(-c2ccc(OC)cc2)nc2ccccc21 | 0.1 | 90* | -5* | 96* | 0
COc1ccc(CCNC(=O)c2cc(C(C)C)on2)cc1OC | 0.6 | 35 | -1.2 | 6 | 0.9
